According to publication PMC5540273 (PLoS ONE, 2017):

Assays:
Details in all cases: concentration: 1 μM, replicates: in singlicate; n = 1
[1] = system: ACVR2A
[2] = system: ACVR2B
[3] = system: ACVRL1
[4] = system: T1, ADCK3
T1 construct: gene CABC1

[5] = system: ADCK4
[6] = system: AKT1
[7] = system: AKT2
[8] = system: AKT3
[9] = system: ALK
[10] = system: T2, AMPK-alpha1
T2 construct: gene PRKAA1
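Note: KINOMEscan kinase panel screen.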

SMILES	%Inh [1]	%Inh [2]	%Inh [3]	%Inh [4]	%Inh [5]	%Inh [6]	%Inh [7]	%Inh [8]	%Inh [9]	%Inh [10]
CN1c2ccc(CNc3ccc(F)cc3)cc2-c2c(cnn2C)S1(=O)=O	1%	0%	0%	2%	5%	0%	0%	0%	8%	0%
COc1cc2ncn(-c3cc(OCc4sccc4Cl)c(C(N)=O)s3)c2cc1OC [GSK448459]	0%	0%	0%	0%	39%	0%	1%	0%	21%	0%
COc1ccc(Nc2nccc(N3CCC(NC(=O)Nc4cccc(C(C)=O)c4)C3)n2)cc1 (stereo not drawn) [GSK1379731]	0%	11%	0%	0%	11%	0%	0%	0%	15%	0%
C[C@@H](Oc1cc(-n2cnc3ccc(NC(=O)NC(C)(C)C)cc32)sc1C(N)=O)c1ccccc1Cl [GSK346294]	0%	17%	1%	37%	31%	0%	3%	0%	0%	6%
CC(=O)Nc1ccc(COc2ccc(Nc3ccnc4cc(-c5ccccn5)ccc34)cc2)cc1.Cl [GW440148]	0%	59%	3%	18%	26%	0%	15%	0%	6%	0%
O=C(NCCCN1CCOCC1)c1cccc(Nc2nccc(Nc3ccc(Oc4ccccc4)cc3)n2)c1 [GW663929]	0%	5%	0%	15%	36%	0%	11%	0%	7%	0%
Cc1nnc(-c2ccc3ncc(-c4ccc(S(C)=O)cc4)n3c2)o1 (stereo not drawn)	0%	0%	0%	0%	18%	3%	15%	2%	40%	1%
COc1ccc(S(=O)(=O)NC2CCN(c3cc(C)nc(Nc4cccc(C#N)c4)n3)CC2)cc1.O=C(O)C(F)(F)F [GSK1653539]	0%	0%	0%	20%	35%	0%	0%	0%	5%	0%
COC(=O)Nc1nc2cc(Oc3ccc(NC(=O)Nc4cc(F)ccc4F)cc3)ccc2[nH]1.Cl [GW701424]	0%	0%	0%	7%	40%	0%	4%	0%	28%	0%
COc1cc(Nc2nccc(N3CCC(NC(=O)c4cccc(NC(C)=O)c4)C3)n2)cc(OC)c1OC (stereo not drawn) [GSK1379754]	17%	18%	0%	10%	36%	0%	0%	0%	29%	8%
NS(=O)(=O)c1cccc(-c2ccc3ncc(N4CCOCC4)nc3c2)c1 [GSK1535721]	0%	0%	0%	28%	9%	0%	4%	0%	6%	1%
CCc1ccnc(/C=C/c2n[nH]c3cc(Sc4ccccc4C(=O)NC)ccc23)c1	0%	0%	0%	0%	0%	0%	0%	8%	11%	0%
CSc1ccc(-c2cc3ncnc(SCC(=O)O)c3s2)cc1	0%	0%	0%	0%	0%	0%	0%	0%	0%	14%
CCc1nc(-c2cccc(C)c2)c(-c2ccnc(NCc3ccccc3)c2)s1	11%	0%	0%	15%	0%	4%	22%	0%	0%	3%
O=c1cc(N2CCOCC2)nc2n(Cc3cccc(C(F)(F)F)c3)ccn12 [GSK2297543]	0%	0%	0%	21%	16%	0%	0%	15%	0%	4%
Fc1ccc(-c2ncn(CCCN3CCOCC3)c2-c2ccccn2)cc1 [SB-211742]	0%	19%	0%	3%	6%	15%	4%	0%	19%	10%
O=C(NCCNc1ccnc(Nc2ccc(F)cc2)n1)Nc1ccccc1F [GSK1379880]	0%	0%	0%	0%	19%	0%	0%	0%	25%	0%
O=c1cc(N2CCOCC2)nc2n(Cc3cccc4ccccc34)ccn12 [GSK2333389]	9%	0%	0%	6%	0%	0%	20%	0%	2%	0%
